For test [1], the target named is Cytochrome P450 3A4 (Homo sapiens) (UniProt P08684). In words: qHTS Assay for Inhibitors and Substrates of Cytochrome P450 3A4 (AID 884). Note: % is set by controls: 0 for no effect and ±100 for the full control effect; nearly all actives have a fitted effect of over 50% in size. In a few lines:
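Luminescent readout of luciferin produced by CYP3A4 (20 nM) dealkylation of Luciferin-PPXE, 25 uM (its KM). NADPH-driven reaction ran 60 min at RT after 10 min compound preincubation; data scaled to 57 uM ketoconazole as 100% inhibition.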
On the technique in general: qHTS replaces the single test concentration by a dilution series.

Test [2] can be described thus: Confirmation and Secondary Assay for Modulators of Hemoglobin Beta Chain Splicing at IVS2 654 locus (AID 910).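 Note: per-well total GFP intensity by laser scanning cytometry after 2-day treatment; % of control where 0% means no effect.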 In a few lines:
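HeLa cells stably carrying EGFP interrupted by mutant beta-globin IVS2-654 intron (CMV-driven) were treated with compound for 2 days at 37C; corrected splicing was scored as total peak GFP intensity per well (488 nm excitation, 500-520 nm emission).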

A short description of test [3]: Confirmation and Secondary Assay for Modulators of Hemoglobin Beta Chain Splicing at IVS2 705 locus (AID 930).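 Note: HeLa cells stably expressing the EGFP-705 splicing reporter; GFP fluorescence per well restored by corrected splicing of the IVS2-705 intron in EGFP; % of control where 0% means no effect.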 In a few lines:
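Fluorescence gain (488 nm laser, 500-520 nm PMT) reflects restored correct splicing of a mutant IVS2-705 intron inside EGFP in stably transfected HeLa cells after 2-day compound treatment.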

Test [4] in a line: qHTS Assay for Lipid Storage Modulators (AID 1519; calls by dose curve; note: potency is the fitted concentration of half-maximal effect; for activity change, negative = inhibition: % is set by controls: 0 for no effect and ±100 for the full control effect). The note with it: Drosophila S3 cells, BODIPY lipid droplet/cell ratio, laser cytometry, cells loaded with oleic acid; for activity change, negative = inhibition: at 57.5 µM (top of the series). In a few lines: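 Cells seeded at 5,000 per well were treated with compounds over a concentration series and loaded with oleic acid (400 uM, as added). Lipid droplet fluorescence (488 nm excitation, 500-530 nm channel) was read by laser-scanning cytometry and normalized to 20 uM Triacsin C.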

The target in test [5] is Cytochrome P450 3A4 (Homo sapiens) (UniProt P08684). Kind of test: qHTS Assay for Activators of Cytochrome P450 3A4 (AID 885). Note: nearly all actives have a fitted effect of over 65% in size. Note: potency is the fitted concentration of half-maximal effect. In a few lines: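 Activators are scored by enhanced luminescence from CYP3A4 conversion of luciferin-PPXE (25uM, equal to KM) to luciferin, after 60 min at RT with an NADPH-regenerating system.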
Where [6] appears, read: measured here: cell count channel max response.
Setting [7] is: measured here: lipid channel max response.

Records with an inconclusive call do not appear. Active and inactive are the calls of the source. Unless noted, calls come from the whole dose curve; as a rule, active = well fitted curve in the direction sought with a large enough effect; inconclusive = small, poorly fitted or top-dose-only effect, or another doubt; inactive = no such curve, though single readings can be large; an effect the other way counts as inactive or inconclusive.

Sequence of Cytochrome P450 3A4 (Homo sapiens) (P08684 whole entry, looked up): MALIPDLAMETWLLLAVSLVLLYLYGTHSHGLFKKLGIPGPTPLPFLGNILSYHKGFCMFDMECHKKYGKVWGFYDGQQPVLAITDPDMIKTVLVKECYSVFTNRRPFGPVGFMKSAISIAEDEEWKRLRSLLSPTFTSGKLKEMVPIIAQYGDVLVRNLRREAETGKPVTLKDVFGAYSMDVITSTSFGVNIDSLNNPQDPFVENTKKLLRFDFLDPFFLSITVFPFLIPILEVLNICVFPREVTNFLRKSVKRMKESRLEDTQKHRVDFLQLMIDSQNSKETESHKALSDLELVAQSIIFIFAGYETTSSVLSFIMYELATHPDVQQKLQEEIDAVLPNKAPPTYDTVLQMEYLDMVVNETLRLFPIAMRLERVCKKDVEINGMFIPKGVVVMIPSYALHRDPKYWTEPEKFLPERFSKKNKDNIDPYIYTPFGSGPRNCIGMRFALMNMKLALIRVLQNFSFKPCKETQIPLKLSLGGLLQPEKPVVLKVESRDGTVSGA

Turning to `CC12CCC3c4ccc(OCc5ccccc5)cc4CCC3C1CC(O)C2O` (configuration not stated), the Potency result in test [1], in test [2] and in test [3] was “inactive” each time. Moreover, the activity change, negative = inhibition in test [4] is 3.93% (inactive). Besides, the max response in test [4] (setting [6]) was determined as 2.78%; in test [4] (setting [7]) it was 8.16%.
Regarding `CC1O[C@@H](O[C@H]2C(Oc3cc(O)c4c(=O)cc(-c5ccc(O)cc5)oc4c3)OC(CO)C(O)C2O)C(O)C(O)C1O` (some centres not stated), the Potency result in test [1], in test [2] and in test [3] was “inactive” throughout. Besides, in test [4], the activity change, negative = inhibition is 4.65% (inactive). For the same compound, the max response in test [4] (setting [6]) stood at 16.6%; in test [4] (setting [7]) it was 23.3%.
Consider `CC(C)=CC1C(CO)C1(C)C` (configuration not stated), for which the Potency result in test [1], in test [2] and in test [3] was “inactive” in each case. The activity change, negative = inhibition in test [4] is 4.52% (inactive). In addition, the results for the max response in test [4] (setting [6]) and in test [4] (setting [7]) were 11.9% and 18.1%, respectively.
For the compound `CC(C)c1c(O)ccc2c1CCC1[C@@](C)(CO)CCC[C@@]21C` (some centres not stated), the Potency entry in test [5], in test [2] and in test [3] was “inactive” throughout. Besides, the activity change, negative = inhibition in test [4] is 10.8% (inactive). Moreover, the max response in test [4] (setting [6]) came out at 14.4%; in test [4] (setting [7]) it was 26.5%.
With `C#CCCCCCCCCCCCC(O)CC(O)CO` (configuration not stated), the Potency entry in test [5], in test [2] and in test [3] was “inactive” in each case. The activity change, negative = inhibition in test [4] is 15.6% (inactive). The max response in test [4] (setting [6]) was 3.34%; in test [4] (setting [7]), 18.3%.
For `O=C(CC(=O)c1ccccc1)c1ccccc1`, the Potency result in test [5], in test [2] and in test [3] was “inactive” throughout. Further, the activity change, negative = inhibition in test [4] is 2.34% (inactive). In addition, the max response in test [4] (setting [6]) was -0.636%; in test [4] (setting [7]) it was 4.72%.
As for `CCC(=O)OC1C2CC3=C4CC(=O)OC(c5ccoc5)[C@]4(C)CCC3[C@@](C)(C2=O)C(CC(=O)OC)C1(C)C` (some centres not stated), the Potency entry in test [1], in test [2] and in test [3] was “inactive” each time. Moreover, the activity change, negative = inhibition in test [4] is -15.8% (inactive). The max response in test [4] (setting [6]) is -7.4%; in test [4] (setting [7]), -17%.
Consider `COc1c(-c2coc3cc4c(cc3c2=O)CC(O)C(C)(C)O4)ccc2c1C=CC(C)(C)O2` (configuration not stated), for which the Potency is 2510 nM (active) in test [5] and 70.8 nM (active) in test [4]. For the same compound, the Potency entry in test [2] and in test [3] was “inactive” each time. Further, the max response in test [4] (setting [6]) is -20.3%; in test [4] (setting [7]), -70.3%.
As for `O=c1[nH]c(=O)n(C2CC(O)C(CO)O2)cc1F` (configuration not stated), the Potency entry in test [2] and in test [3] was “inactive” throughout. Besides, in test [4], the activity change, negative = inhibition was 3.4% (inactive). The max response turned out to be 3.49% in test [4] (setting [6]) and 8.27% in test [4] (setting [7]).
Consider `CC1=C(C(=O)O)N2C(=O)C(NC(=O)C(N)c3ccccc3)C2SC1` (configuration not stated), for which the Potency entry in test [2] and in test [3] was “inactive” each time. In addition, the activity change, negative = inhibition in test [4] was 9.95% (inactive). For the same compound, the values for the max response in test [4] (setting [6]) and in test [4] (setting [7]) were 9.88% and 24.8%, respectively.
Take `CC(C)=CCCC(C)C1CC[C@@]2(C)C3=C(CC[C@@]12C)C1(C)CCC(O)C(C)(C)C1CC3` (some centres not stated): the Potency result in test [2] and in test [3] was “inactive” in each case. In addition, the activity change, negative = inhibition in test [4] is 6.04% (inactive). For the same compound, the max response in test [4] (setting [6]) amounted to 10.4%; in test [4] (setting [7]), 15.7%.
On to `CC(=O)Oc1cc2c(c(C)c1OC(C)=O)CC=C1[C@]3(C)CC[C@]4(C)CC[C@@](C)(C(=O)O)CC4[C@]3(C)CC[C@]12C` (some centres not stated), for which the Potency entry in test [5], in test [2] and in test [3] was “inactive” throughout. Moreover, the activity change, negative = inhibition in test [4] was -5.08% (inactive). The max response is -7.33% in test [4] (setting [6]) and -12.4% in test [4] (setting [7]).
On to `CC(=O)c1c(O)c(C)c(O)c2c1OC1=CC(=O)C(C(C)=O)C(=O)C12C` (configuration not stated), for which the Potency result in test [2] and in test [3] was “inactive” throughout. The activity change, negative = inhibition in test [4] was 6.96% (inactive). In addition, the max response worked out at 24.8% in test [4] (setting [6]) and 22.6% in test [4] (setting [7]).
In the case of `COC1=CC(=O)C(O)=C/C1=C\C=C\c1ccccc1`, the Potency entry in test [5], in test [2] and in test [3] was “inactive” throughout. In addition, the activity change, negative = inhibition in test [4] is -23.3% (inactive). Further, the max response in test [4] (setting [6]) was -8.41%; in test [4] (setting [7]) it was -29.1%.
Turning to `C=CCCCCCCCCCCCC(O)CC(O)COC(C)=O` (configuration not stated), the Potency result in test [5], in test [2] and in test [3] was “inactive” throughout. Further, the activity change, negative = inhibition in test [4] is 12.3% (inactive). In addition, the max response amounted to 4.88% in test [4] (setting [6]) and 15.5% in test [4] (setting [7]).
As for `CN1CCCC1c1cccnc1` (configuration not stated), the Potency entry in test [2] and in test [3] was “inactive” throughout. In addition, in test [4], the activity change, negative = inhibition was 7.69% (inactive). Besides, the max response in test [4] (setting [6]) came to 11.9%; in test [4] (setting [7]), 23.7%.
In the case of `COc1cc(O)cc(/C=C/c2ccccc2)c1`, the Potency entry in test [5], in test [2] and in test [3] was “inactive” each time. Besides, the activity change, negative = inhibition in test [4] is 5.85% (inactive). Besides, the max response in test [4] (setting [6]) is -8.15%; in test [4] (setting [7]), -0.333%.

The record behind these values is PubChem BioAssay (NCATS).
